Results as given in PubChem BioAssay (NCATS).
Values joined by “and” are separate entries in the source; they are usually repeats but may differ in a detail not shown here. Identical values can stand only once. Inconclusive results are not listed. Active and inactive are the calls of the source. Unless noted, calls follow the shape of the full dose curve.

How the values were obtained:
[1] = target: Estrogen receptor (Homo sapiens) (UniProt P03372); test: qHTS assay for small molecule antagonists of estrogen receptor alpha signaling (AID 588513; active = well fitted curve in the direction sought with a large enough effect in the signal ratio, with a control signal flat, not every such curve was filed as active; the % refers to the signal ratio; also: % is scaled to controls: 0 for no effect and ±100 for the full control effect)
Sequence of Estrogen receptor (Homo sapiens) (P03372 whole entry, looked up): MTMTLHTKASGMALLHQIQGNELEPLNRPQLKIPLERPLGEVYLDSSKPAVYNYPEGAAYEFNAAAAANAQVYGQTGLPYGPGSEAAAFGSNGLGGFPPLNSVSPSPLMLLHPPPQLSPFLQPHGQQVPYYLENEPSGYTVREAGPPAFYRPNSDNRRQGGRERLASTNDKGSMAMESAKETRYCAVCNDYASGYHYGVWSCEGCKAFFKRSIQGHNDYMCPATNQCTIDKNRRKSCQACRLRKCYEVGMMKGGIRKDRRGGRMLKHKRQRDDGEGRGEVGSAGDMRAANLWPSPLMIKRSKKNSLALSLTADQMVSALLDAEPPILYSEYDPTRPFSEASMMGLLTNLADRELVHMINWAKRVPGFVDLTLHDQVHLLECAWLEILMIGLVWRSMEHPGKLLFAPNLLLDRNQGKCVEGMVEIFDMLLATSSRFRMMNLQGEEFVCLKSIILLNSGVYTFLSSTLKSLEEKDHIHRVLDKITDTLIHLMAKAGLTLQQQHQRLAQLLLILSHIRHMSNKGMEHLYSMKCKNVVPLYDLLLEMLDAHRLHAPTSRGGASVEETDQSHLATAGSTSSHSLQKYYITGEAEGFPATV
Summary of the method: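 ER-alpha-UAS-bla GripTite HEK 293 cells in 2% charcoal/dextran-treated FBS medium; compounds titrated (1:2, duplicate), then stimulated with 0.5 nM 17-beta-estradiol for 18 h at 37C. CCF4 beta-lactamase fluorescence; Hill-fit IC50 and efficacy.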

[2] = target: Estrogen receptor (Homo sapiens) (UniProt P03372); test: qHTS assay for small molecule agonists of estrogen receptor alpha signaling (AID 588514);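 also: 0% = vehicle only and 100% = reference agonist; nearly all actives have a fitted effect of over 70% in size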
Summary of the method: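 Cells were plated at 5000/well, incubated 4 hrs at 37 C, dosed with compound titration series, incubated 18 hrs at 37 C, loaded with CCF4 dye for 2 hrs at RT, then fluorescence was read.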

[3] = target: Glucocorticoid receptor (Homo sapiens) (UniProt P04150); test: qHTS assay for small molecule agonists of glucocorticoid receptor signaling (AID 588532; active = well fitted curve in the direction sought with a large enough effect in the signal ratio, with a control signal flat; the % refers to the signal ratio;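 also: 100% = dexamethasone at 0.1 µM and 0% = DMSO only wells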); conditions: HeLa MMTV-bla, beta-lactamase ratio, agonist, 18 h; stronger effect = higher value; percent of dexamethasone control, DMSO zero
Sequence of Glucocorticoid receptor (Homo sapiens) (P04150 whole entry, looked up): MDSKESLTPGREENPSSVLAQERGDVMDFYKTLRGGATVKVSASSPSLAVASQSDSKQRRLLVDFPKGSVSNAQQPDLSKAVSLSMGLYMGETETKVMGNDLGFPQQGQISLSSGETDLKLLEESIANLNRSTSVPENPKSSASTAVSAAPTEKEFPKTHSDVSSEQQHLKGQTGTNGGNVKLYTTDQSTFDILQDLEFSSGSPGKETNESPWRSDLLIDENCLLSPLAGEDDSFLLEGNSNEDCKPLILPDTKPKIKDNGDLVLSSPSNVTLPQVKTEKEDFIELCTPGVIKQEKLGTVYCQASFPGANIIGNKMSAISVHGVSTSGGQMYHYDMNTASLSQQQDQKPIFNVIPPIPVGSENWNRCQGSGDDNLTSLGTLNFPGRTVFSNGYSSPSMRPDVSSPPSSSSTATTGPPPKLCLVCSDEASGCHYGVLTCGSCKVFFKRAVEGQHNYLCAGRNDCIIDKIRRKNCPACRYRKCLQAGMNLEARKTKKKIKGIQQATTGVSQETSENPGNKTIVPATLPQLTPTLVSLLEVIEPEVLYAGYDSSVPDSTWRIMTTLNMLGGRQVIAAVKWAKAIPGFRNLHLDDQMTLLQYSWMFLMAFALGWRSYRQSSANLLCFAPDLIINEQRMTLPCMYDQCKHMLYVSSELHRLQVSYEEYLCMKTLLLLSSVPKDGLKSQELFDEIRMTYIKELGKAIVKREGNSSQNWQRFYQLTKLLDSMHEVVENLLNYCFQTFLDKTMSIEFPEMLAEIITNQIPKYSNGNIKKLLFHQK
Summary of the method: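 Titration series, up to 92 uM, applied to GRE-bla HeLa cells for 18 h at 37 C. Detection by CCF4 FRET substrate after 2 h at RT.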

[4] = target: Glucocorticoid receptor (Homo sapiens) (UniProt P04150); test: qHTS assay for small molecule antagonists of glucocorticoid receptor signaling (AID 588533; active = well fitted inhibition curve with a large enough effect in the signal ratio, with a control signal flat, not every such curve was filed as active; the % refers to the signal ratio;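 also: cells stimulated with 2 nM dexamethasone as agonist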; also: potency is read from the fitted curve at half-maximal effect)
Summary of the method: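 Antagonist-mode qHTS: compound titrations added to GRE-bla HeLa cells, then dexamethasone 2 nM final; 18 h, 37 C. CCF4 FRET fluorescence normalized to dexamethasone and DMSO; IC50 from Hill fit.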

[5] = qHTS assay for small molecule antagonists of peroxisome proliferator-activated receptor delta signaling (AID 588535; active = well fitted inhibition curve with a large enough effect in the signal ratio, with a control signal flat, not every such curve was filed as active; the % refers to the signal ratio;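 as to max response: cells co-treated with a PPAR-delta agonist as stimulator during compound exposure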); conditions: HEK293T PPARd-UAS-bla, beta-lactamase FRET ratio, 18 h; 460 nm channel
Summary of the method: (§1)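 Reporter: UAS-bla under PPAR-delta response element, HEK293T host. Medium: 2% charcoal/dextran FBS. Dosing: titration, 18 hrs, 37 C. Detection: CCF4, 2 hrs RT, 405 ex/460 and 530 em.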

[6] = target: Peroxisome proliferator-activated receptor delta (Homo sapiens) (UniProt Q03181); test: as above
Sequence of Peroxisome proliferator-activated receptor delta (Homo sapiens) (Q03181 whole entry, looked up): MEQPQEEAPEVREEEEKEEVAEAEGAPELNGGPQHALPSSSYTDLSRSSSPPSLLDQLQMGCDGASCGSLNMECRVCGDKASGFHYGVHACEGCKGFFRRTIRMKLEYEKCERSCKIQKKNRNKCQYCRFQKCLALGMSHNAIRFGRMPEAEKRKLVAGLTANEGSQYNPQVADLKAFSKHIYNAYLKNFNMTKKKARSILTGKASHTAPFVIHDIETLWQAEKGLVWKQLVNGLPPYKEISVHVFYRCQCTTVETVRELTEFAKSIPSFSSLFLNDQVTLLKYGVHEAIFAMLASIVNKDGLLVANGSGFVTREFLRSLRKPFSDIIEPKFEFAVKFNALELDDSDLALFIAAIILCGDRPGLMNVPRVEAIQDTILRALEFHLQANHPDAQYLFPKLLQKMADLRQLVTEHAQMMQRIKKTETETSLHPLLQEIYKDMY
Summary of the method: as §1

[7] = target: Peroxisome proliferator-activated receptor gamma (Homo sapiens) (UniProt P37231); test: qHTS assay for small molecule agonists of peroxisome proliferator-activated receptor gamma signaling (AID 588536; active = well fitted curve in the direction sought with a large enough effect in the signal ratio, with a control signal flat, not every such curve was filed as active; the % refers to the signal ratio;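 also: 0% = DMSO basal wells and 100% = rosiglitazone at 2 µM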)
Summary of the method: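 Ratiometric blue/green fluorescence (405 nm excitation; 460 and 530 nm emission) from CCF4-loaded HEK293 reporter cells serves as signal. Exposure to test compounds lasts 16 h at 37 C in medium containing 1% charcoal/dextran-treated serum.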

[8] = qHTS assay for small molecule agonists of retinoid X receptor alpha signaling (AID 588544); conditions: HEK293T RXRa-UAS-bla, beta-lactamase reporter, 18 h; 530 nm emission;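 as to activation: 0% = DMSO basal wells and 100% = reference agonist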
[9] = target: Retinoic acid receptor RXR-alpha (Homo sapiens) (UniProt P19793); test: as above
Sequence of Retinoic acid receptor RXR-alpha (Homo sapiens) (P19793 whole entry, looked up): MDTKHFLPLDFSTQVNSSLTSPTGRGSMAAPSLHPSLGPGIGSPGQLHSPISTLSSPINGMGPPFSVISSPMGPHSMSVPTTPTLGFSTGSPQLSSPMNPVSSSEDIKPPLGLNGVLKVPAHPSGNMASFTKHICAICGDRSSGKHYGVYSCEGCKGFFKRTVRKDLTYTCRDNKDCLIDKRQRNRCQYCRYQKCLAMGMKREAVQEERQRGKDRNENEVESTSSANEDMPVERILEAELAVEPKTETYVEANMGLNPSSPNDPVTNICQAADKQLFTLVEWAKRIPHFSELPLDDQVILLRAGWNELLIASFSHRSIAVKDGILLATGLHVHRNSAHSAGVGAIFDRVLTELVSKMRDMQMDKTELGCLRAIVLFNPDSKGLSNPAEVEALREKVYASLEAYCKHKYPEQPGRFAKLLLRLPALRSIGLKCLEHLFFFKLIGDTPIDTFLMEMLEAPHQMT

[10] = target: Thyroid hormone receptor beta (Homo sapiens) (UniProt P10828); test: qHTS assay for small molecule agonists of thyroid hormone receptor beta signaling (AID 588545)
Sequence of Thyroid hormone receptor beta (Homo sapiens) (P10828 whole entry, looked up): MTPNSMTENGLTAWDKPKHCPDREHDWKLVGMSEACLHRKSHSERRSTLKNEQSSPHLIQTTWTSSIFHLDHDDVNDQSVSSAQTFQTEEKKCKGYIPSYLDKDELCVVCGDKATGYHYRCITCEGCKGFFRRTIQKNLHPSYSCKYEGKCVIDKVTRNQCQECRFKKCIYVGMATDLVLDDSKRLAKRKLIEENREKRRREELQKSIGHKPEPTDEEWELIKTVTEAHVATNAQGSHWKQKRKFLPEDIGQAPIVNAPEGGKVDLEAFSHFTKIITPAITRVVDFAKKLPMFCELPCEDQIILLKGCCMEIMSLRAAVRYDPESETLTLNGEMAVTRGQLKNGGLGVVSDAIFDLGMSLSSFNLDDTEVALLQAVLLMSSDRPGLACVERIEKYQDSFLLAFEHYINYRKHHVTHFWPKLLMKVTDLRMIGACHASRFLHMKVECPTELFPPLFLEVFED
Summary of the method: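 HEK 293 TR-UAS-bla; agonist mode; 18 hrs, 37 C; CCF4, ex 405/em 460 and 530 nm; norm. T3 10 nM = 100%, DMSO = 0%; Hill fit → EC50, efficacy.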

[11] = qHTS assay for small molecule antagonists of retinoid X receptor alpha signaling (AID 588546; active = well fitted inhibition curve with a large enough effect in the signal ratio, with a control signal flat, not every such curve was filed as active; the % refers to the signal ratio;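 also: cells stimulated with 9-cis-retinoic acid as agonist; % is scaled to controls: 0 for no effect and ±100 for the full control effect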); conditions: HEK293T RXRa-UAS-bla, beta-lactamase ratio, antagonist mode; measured here: W530 green channel, cytotoxicity proxy
Summary of the method: (§2)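 Beta-lactamase reporter inhibition, read as CCF4 fluorescence ratio (ex 405, em 460/530 nm) after 2 h at RT. HEK293T UAS-bla cells, 2500/well, were stimulated with 9-cis-RA at 500 or 100 nM final alongside test compound for 18 h at 37 C.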

[12] = target: Retinoic acid receptor RXR-alpha (Homo sapiens) (UniProt P19793); test: as above; conditions: HEK293T RXRa-UAS-bla, beta-lactamase ratio, antagonist mode
Summary of the method: as §2

[13] = target: Thyroid hormone receptor beta (Homo sapiens) (UniProt P10828); test: qHTS assay for small molecule antagonists of thyroid hormone receptor beta signaling (AID 588547; active = well fitted inhibition curve with a large enough effect in the signal ratio, with a control signal flat, not every such curve was filed as active; the % refers to the signal ratio;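 also: cells stimulated with 0.4 nM T3 agonist during compound exposure; series mostly up to about 77 µM; % is scaled to controls: 0 for no effect and ±100 for the full control effect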); conditions: TR-UAS-bla HEK293, beta-lactamase ratio, antagonist mode, 18 h
Summary of the method: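 TR-UAS-bla GripTite HEK293 cells in 2% charcoal/dextran FBS medium were preincubated 4 h at 37 C, given compound (0.59 nM to 92 uM) plus 0.4 nM T3 (final) for 18 h, then CCF4 for 2 h at RT; Hill fit gave IC50.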

[14] = target: Voltage-gated inwardly rectifying potassium channel KCNH2 (Homo sapiens) (UniProt Q12809); test: qHTS Assay for Small Molecule Inhibitors of the Human hERG Channel Activity (AID 588834; active = well fitted inhibition curve with a large enough effect;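 also: top concentration of the series differs between compounds; % is scaled to controls: 0 for no effect and ±100 for the full control effect; lower thallium flux fluorescence means stronger hERG block; nearly all actives have a fitted effect of over 50% in size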)
Sequence of Voltage-gated inwardly rectifying potassium channel KCNH2 (Homo sapiens) (Q12809 whole entry, looked up): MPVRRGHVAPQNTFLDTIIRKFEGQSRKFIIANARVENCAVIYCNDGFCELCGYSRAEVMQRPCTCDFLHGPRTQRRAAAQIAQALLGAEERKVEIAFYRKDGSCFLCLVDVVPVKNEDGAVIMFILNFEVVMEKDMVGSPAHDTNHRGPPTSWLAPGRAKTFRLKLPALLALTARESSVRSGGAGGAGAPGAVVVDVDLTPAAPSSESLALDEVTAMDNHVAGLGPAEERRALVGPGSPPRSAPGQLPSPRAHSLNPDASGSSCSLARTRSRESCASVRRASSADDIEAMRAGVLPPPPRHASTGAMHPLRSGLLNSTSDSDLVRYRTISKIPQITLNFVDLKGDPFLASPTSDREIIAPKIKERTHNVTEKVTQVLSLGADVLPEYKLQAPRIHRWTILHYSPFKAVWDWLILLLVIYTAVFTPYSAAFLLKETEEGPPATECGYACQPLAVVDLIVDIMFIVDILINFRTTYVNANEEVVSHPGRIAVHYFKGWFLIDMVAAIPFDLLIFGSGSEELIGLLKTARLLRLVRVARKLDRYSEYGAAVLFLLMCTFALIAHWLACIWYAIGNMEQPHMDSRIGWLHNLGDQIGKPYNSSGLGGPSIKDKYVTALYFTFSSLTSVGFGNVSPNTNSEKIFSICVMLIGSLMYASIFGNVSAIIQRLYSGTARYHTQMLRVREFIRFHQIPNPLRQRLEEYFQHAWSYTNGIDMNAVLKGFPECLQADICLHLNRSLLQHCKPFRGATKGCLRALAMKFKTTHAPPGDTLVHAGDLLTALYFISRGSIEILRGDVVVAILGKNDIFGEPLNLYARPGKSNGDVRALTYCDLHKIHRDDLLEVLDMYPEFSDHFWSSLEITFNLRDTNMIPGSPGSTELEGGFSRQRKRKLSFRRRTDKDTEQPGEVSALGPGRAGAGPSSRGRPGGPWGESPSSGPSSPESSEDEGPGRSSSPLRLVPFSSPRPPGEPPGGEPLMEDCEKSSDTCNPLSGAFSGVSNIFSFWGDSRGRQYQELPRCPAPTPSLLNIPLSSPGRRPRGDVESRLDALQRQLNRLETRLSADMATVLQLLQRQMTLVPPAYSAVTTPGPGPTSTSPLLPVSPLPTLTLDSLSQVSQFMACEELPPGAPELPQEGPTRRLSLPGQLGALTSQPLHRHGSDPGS
Summary of the method: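 U2OS cells BacMam-transduced with hERG, 2000 cells/well, compound ~10 min at 37 °C before stimulation buffer. FluxOR thallium flux fluorescence read kinetically on FDSS; decrease indicates block; AC50 from Hill fits.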

[15] = target: DNA dC->dU-editing enzyme APOBEC-3G (Homo sapiens) (UniProt Q9HC16); test: qHTS for inhibitors of Vif-A3G interactions: Validation (AID 588379; active = well fitted inhibition curve with a large enough effect; also: 0% is about no effect)
Summary of the method: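 HeLa cells stably expressing Vif and A3G-eYFP, 700 cells/well, incubated overnight at 37 deg C, then exposed to compound overnight at 37 deg C. Inhibition of Vif-mediated degradation read as increased yellow fluorescence (Ex 488/Em 500-530) by laser-scanning cytometry.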

[16] = target: Androgen receptor (Homo sapiens) (UniProt P10275); test: qHTS assay for small molecule antagonists of androgen receptor signaling (AID 588516; active = well fitted curve in the direction sought with a large enough effect in the signal ratio, with a control signal flat, not every such curve was filed as active; the % refers to the signal ratio; also: % is scaled to controls: 0 for no effect and ±100 for the full control effect)
Sequence of Androgen receptor (Homo sapiens) (P10275 whole entry, looked up): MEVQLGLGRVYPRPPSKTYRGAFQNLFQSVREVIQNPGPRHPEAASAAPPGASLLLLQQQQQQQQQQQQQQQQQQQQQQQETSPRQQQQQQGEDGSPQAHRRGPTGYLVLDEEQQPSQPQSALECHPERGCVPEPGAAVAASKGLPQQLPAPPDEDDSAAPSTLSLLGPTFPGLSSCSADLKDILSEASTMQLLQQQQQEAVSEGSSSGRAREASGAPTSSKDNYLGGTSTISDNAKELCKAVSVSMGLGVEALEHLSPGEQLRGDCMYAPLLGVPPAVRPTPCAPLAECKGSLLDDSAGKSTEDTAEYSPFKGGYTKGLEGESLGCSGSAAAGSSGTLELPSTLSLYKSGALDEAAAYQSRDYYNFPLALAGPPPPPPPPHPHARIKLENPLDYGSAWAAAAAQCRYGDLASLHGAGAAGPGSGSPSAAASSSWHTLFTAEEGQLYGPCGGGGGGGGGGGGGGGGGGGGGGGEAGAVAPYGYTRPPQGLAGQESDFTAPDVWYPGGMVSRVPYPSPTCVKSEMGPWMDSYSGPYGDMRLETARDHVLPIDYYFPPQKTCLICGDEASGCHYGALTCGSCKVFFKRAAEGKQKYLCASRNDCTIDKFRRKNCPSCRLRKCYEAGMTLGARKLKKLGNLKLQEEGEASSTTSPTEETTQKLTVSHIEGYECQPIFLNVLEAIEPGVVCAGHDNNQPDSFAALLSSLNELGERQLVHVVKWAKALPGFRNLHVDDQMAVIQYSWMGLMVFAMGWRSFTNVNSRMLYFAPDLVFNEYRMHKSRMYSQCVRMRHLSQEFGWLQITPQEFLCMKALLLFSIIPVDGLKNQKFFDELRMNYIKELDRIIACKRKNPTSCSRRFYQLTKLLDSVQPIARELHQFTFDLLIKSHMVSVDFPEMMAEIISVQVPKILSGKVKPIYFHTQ
Summary of the method: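 AR-UAS-bla GripTite HEK 293 cells (2000/well) treated with compound titrations plus 10 nM R1881 for 16 h at 37C. Beta-lactamase read by CCF4 FRET (460/530 nm); IC50 from Hill fits, normalized to R1881 and DMSO control wells.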

[17] = target: Bile acid receptor (Homo sapiens) (UniProt Q96RI1); test: qHTS assay for small molecule antagonists of farnesoid X receptor signaling (AID 588526); also: % is scaled to controls: 0 for no effect and ±100 for the full control effect
Summary of the method: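 Concentration-response titrations were fitted to the Hill equation for half-maximal inhibition and maximal response, with data normalised to 50 uM chenodeoxycholic acid and DMSO control wells. Cells: FXR-UAS-bla HEK293T, dialyzed FBS.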

[18] = target: Androgen receptor (Homo sapiens) (UniProt P10275); test: qHTS assay for small molecule agonists of androgen receptor signaling (AID 588515; active = well fitted curve in the direction sought with a large enough effect in the signal ratio, with a control signal flat; the % refers to the signal ratio; also: % is scaled to controls: 0 for no effect and ±100 for the full control effect); conditions: AR-UAS-bla HEK293, beta-lactamase ratio, agonist 16 h; stronger effect = higher value
Summary of the method: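 EC50 and efficacy came from Hill fits of titrations (up to 92 uM) normalized to 30 nM R1881 as 100% and DMSO as 0%. Compound exposure was 16 h at 37 C on AR-UAS-bla HEK293 cells, with a 405/460/530 nm CCF4 fluorescence read.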

[19] = target: Vitamin D3 receptor (Homo sapiens) (UniProt P11473); test: qHTS assay for small molecule agonists of vitamin D receptor signaling (AID 588543);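 also: 0% = DMSO basal and 100% = reference agonist control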
Summary of the method: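 VDR-UAS-bla HEK293T cells, 2000/well, 2% charcoal-stripped FBS; compound titration 16 h at 37 C; CCF4 beta-lactamase ratio read. Normalized to 50 nM 1-alpha,25-dihydroxyvitamin D3 (100%) and DMSO; Hill fit gives EC50, efficacy.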

[20] = target: Vitamin D3 receptor (Homo sapiens) (UniProt P11473); test: qHTS assay for small molecule antagonists of vitamin D receptor signaling (AID 588541)
Summary of the method: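 VDR-UAS-bla HEK293T cells (2000/well, 2% charcoal-stripped FBS) were treated with titrated compounds plus 1-alpha,25-dihydroxyvitamin D3 (50 nM or 3 nM final) for 16 h at 37 C. CCF4 beta-lactamase fluorescence was read; Hill fits gave IC50.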

O=c1[nH]cnc2c1ncn2[C@H]1CC[C@@H](CO)O1
45.2%: max response [5]
inactive: Potency [1] | outcome [2] | activation [3] 10.5% and 6.23% | Potency [4] | outcome [6] | outcome [7] | outcome [9] | outcome [10] | max response [12] 9.86% | activity change % (negative = inhibition) [13] 9.23% | Potency [14]
0.954% and -9.72%: max response [8]
-5.91%: max response [11]

CCCCCCCCCCCC1=C(O)C(=O)C=C(O)C1=O
inactive: outcome [15]

CCN1CCC[C@H]1CNC(=O)c1cc(S(N)(=O)=O)ccc1OC
inactive: outcome [15] | Potency [14]

O=c1c(-c2ccc(O)cc2)coc2cc(O)ccc12
inactive: outcome [15] | outcome [16] | outcome [17] | activation [3] -8.98% and -6.42% | Potency [4] | outcome [6] | outcome [7] | outcome [10] | max response [12] 8.82% and -46% | activity change % (negative = inhibition) [13] 20.4% | Potency [14]
2.28% and 13.9%: max response [11]
40.9% and 70.8%: max response [5]

O=C(O)c1cc(-c2ccccc2)nc2ccccc12
inactive: activation [18] -15.7% | outcome [16] | outcome [17] | Potency [4] | outcome [6] | outcome [19] | outcome [9] | outcome [10] | max response [12] -7.59% | activity change % (negative = inhibition) [13] 5.82% | Potency [14]
9.45%: max response [11]
26.3%: max response [8]
54.7%: max response [5]

CC(=O)c1ccc(S(=O)(=O)NC(=O)NC2CCCCC2)cc1
-6.48% and 24.9%: max response [11]
3.83% and 9.27%: max response [5]
0.432% and 9.79%: max response [8]
inactive: Potency [1] | outcome [2] | activation [18] -0.897% and 2.97% | outcome [16] | outcome [17] | activation [3] 9.83% and -7.15% | Potency [4] | outcome [6] | outcome [7] | outcome [20] | outcome [19] | outcome [9] | outcome [10] | max response [12] -4.66% and -24.2% | activity change % (negative = inhibition) [13] -3.97% and -18% | Potency [14]

COCCCCC(=NOCCN)c1ccc(C(F)(F)F)cc1
inactive: outcome [15]

COc1ccc(-c2coc3cc(O)ccc3c2=O)cc1
inactive: outcome [15]

O=c1cc(-c2ccc(O)cc2)oc2cc(O)cc(O)c12
inactive: outcome [15] | outcome [10] | activity change % (negative = inhibition) [13] -28.1% | Potency [14]
active: Potency [4] 31.6 µM

COc1cccc(-c2cc(=O)c3ccccc3o2)c1N
inactive: outcome [15] | Potency [14]

COc1ccc(Cc2nccc3cc(OC)c(OC)cc23)cc1OC
inactive: outcome [15]
